PubChem BioAssay AID2284422 (EPA ToxCast)
Calls of active or inactive are those of the source. The calls were made as follows: active = hit-call score of the fitted dose curve at least 0.9, where 1 is the maximum; inactive = score below 0.9.

Assay: CCTE_Deisenroth_DEVTOX-GLR_Meso_CellCount: Viability Assessment in CCTE's DevTox GLR-Meso Assay, Deisenroth Lab
Protocol: CCTE_Deisenroth_DEVTOX-GLR_Meso assay is a cell-based, multiplex-readout assay that uses RUES2-GLR, a human pluripotent cell line, with measurements taken at 48 hours after chemical dosing in a 384-well microplateCCTE_Deisenroth_DEVTOX-GLR_Meso_CellCount is 1 of 4 assay components calculated from the CCTE_Deisenroth_DEVTOX-GLR_Meso assay and it measures cell count. Using fluorescent nuclei staining, gain-of-signal activity can be used to understand changes in cell viability with fluorescent microscopy. It is designed to make measurements of nuclei counts as a surrogate for cell number, as detected with optical fluorescence microscopy by Perkin Elmer Harmony nuclei detection algorithm. To generalize the intended target to other relatable targets, this assay component is annotated to the cell cycle intended target family, where the subfamily is cytotoxicity.Data from the assay component CCTE_Deisenroth_DEVTOX-GLR_Meso_CellCount was analyzed as 1 assay endpoint. The endpoint the percent change in cell count relative to the 0.2% DMSO control in the CCTE_Deisenroth_DEVTOX-GLR_Meso assay. Furthermore, this assay endpoint can be referred to as a primary readout, because this assay has produced multiple assay endpoints where this one serves as a measure of cytotoxicity.
All assay protocols are aligned to the DevTox GLR-Endo assay workflow. Cells are seeded into 384-well microplates for 24 hours prior to initiating differentiation in defined media for a total duration of 48 hours. A total of two chemical exposures are administered in 24-hour intervals during the 48-hour differentiation period. At the assay termination point, cells are fixed and stained with a fluorescent dye demarcating the nucleus. High-content imaging is used to acquire brightfield and fluorescent channel images across 5 fields per well. Cell identification and mean biomarker fluorescence intensities are calculated with image analysis software to determine the total cell counts for viability assessment and the biomarker expression frequency for each lineage-dependent assay. A typical experimental design tests a 10-point concentration series (1 nM - 200 uM) for 28 compounds in single technical replicate. Assay plate controls include non-differentiated pluripotent cells (baseline control), lineage-specific differentiated cells (differentiation control), and DMSO solvent exposed differentiated cells (solvent control). Experiments typically comprise a minimum of four experimental replicates (n=4).
In the case of `O=C1NS(=O)(=O)c2ccccc21`, the outcome is reported as “inactive”.
For `CC(=O)Nc1ccc(O)cc1`, the outcome was “inactive”.
With `CN(Cc1cnc2nc(N)nc(N)c2n1)c1ccc(C(=O)N[C@@H](CCC(=O)O)C(=O)O)cc1` the outcome was “inactive”.
In the case of `CC/C(=C(/CC)c1ccc(O)cc1)c1ccc(O)cc1`, the AC50 is reported as 2.86 µM (active).
In the case of `CC1(C)S[C@@H]2[C@H](NC(=O)Cc3ccccc3)C(=O)N2[C@H]1C(=O)O`, the outcome is reported as “inactive”.
With `CC1=C(/C=C/C(C)=C/C=C/C(C)=C\C(=O)O)C(C)(C)CCC1` the AC50 was 18.6 µM (active).
With `O=c1[nH]cc(F)c(=O)[nH]1` the AC50 was 4.95 µM (active).
For `CCCC(CCC)C(=O)O`, the outcome was “inactive”.
In the case of `O=C1NC(=O)C(c2ccccc2)(c2ccccc2)N1`, the AC50 is reported as 100 µM (active).
With `Nc1cccc2c1C(=O)N(C1CCC(=O)NC1=O)C2=O` (stereo unspecified) the outcome was “inactive”.
For `Nc1nc2ncc(CNc3ccc(C(=O)N[C@@H](CCC(=O)O)C(=O)O)cc3)nc2c(=O)[nH]1`, the outcome was “inactive”.
In the case of `CS(=O)(=O)OCCCCOS(C)(=O)=O`, the AC50 is reported as 57.8 µM (active).
In the case of `O=C1CCC(N2C(=O)c3ccccc3C2=O)C(=O)N1` (stereo unspecified), the outcome is reported as “inactive”.
With `CCN(CC)CCNC(=O)c1c(C)[nH]c(/C=C2\C(=O)Nc3ccc(F)cc32)c1C` the AC50 was 1.18 µM (active).
In the case of `CC1=C(/C=C/C(C)=C/C=C/C(C)=C/C(=O)O)C(C)(C)CCC1`, the AC50 is reported as 18.5 µM (active).
For `CC(C)(c1ccc(O)cc1)c1ccc(O)cc1`, the AC50 was 33.5 µM (active).
